What all share (assay): PBM; 200 nM protein, PBS
Conditions in all cases: dsDNA, one strand shown

The target in experiment [1] is HOXB4 (Homo sapiens, UniProt P17483 148-234).
Experiment [2] deals with T1, VENTX (Homo sapiens, UniProt O95231 78-163, R121Q).
T1 sequence: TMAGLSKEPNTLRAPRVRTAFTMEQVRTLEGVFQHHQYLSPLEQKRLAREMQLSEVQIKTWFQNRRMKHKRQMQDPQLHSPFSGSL

The target of experiment [3] is HOXA4 (Homo sapiens, UniProt Q00056 201-287, W262R).
Experiment [4] addresses T2, VENTX (Homo sapiens, UniProt O95231 78-163, Y115F).
T2 sequence: T1 sequence with Y38F, Q44R

For experiment [5], the target named is HOXA2 (Homo sapiens, UniProt O43364 129-215, R185T).
Chain of HOXA2 (Homo sapiens, UniProt O43364 129-215, R185T) (O43364 129-215 R185T): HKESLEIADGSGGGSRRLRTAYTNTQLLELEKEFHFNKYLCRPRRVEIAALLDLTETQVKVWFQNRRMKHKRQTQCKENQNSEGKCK
Experiment [6] has as its target HOXA4 (Homo sapiens, UniProt Q00056 201-287, R217L).
In experiment [7] the target is HOXB4 (Homo sapiens, UniProt P17483 148-234, V174I).
Chain of HOXB4 (Homo sapiens, UniProt P17483 148-234, V174I) (P17483 148-234 V174I): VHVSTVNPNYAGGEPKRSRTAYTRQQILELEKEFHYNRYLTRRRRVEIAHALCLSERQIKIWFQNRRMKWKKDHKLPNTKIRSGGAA
Experiment [8] addresses HOXA2 (Homo sapiens, UniProt O43364 129-215, R185K).
In experiment [9] the target is HOXA4 (Homo sapiens, UniProt Q00056 201-287).
Chain of HOXA4 (Homo sapiens, UniProt Q00056 201-287) (Q00056 201-287): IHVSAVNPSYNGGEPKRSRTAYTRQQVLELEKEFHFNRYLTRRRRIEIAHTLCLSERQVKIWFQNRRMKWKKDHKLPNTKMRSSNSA
Experiment [10] addresses VAX1 (Homo sapiens, UniProt Q5SQQ9 86-172).
For experiment [11], the target named is VAX1 (Homo sapiens, UniProt Q5SQQ9 86-172, T142I).
Chain of VAX1 (Homo sapiens, UniProt Q5SQQ9 86-172, T142I) (Q5SQQ9 86-172 T142I): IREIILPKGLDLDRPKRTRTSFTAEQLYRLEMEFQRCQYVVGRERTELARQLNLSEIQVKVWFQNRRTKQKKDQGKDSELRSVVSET
Experiment [12] has as its target HOXA2 (Homo sapiens, UniProt O43364 129-215, Y150S).
The target in experiment [13] is HOXA4 (Homo sapiens, UniProt Q00056 201-287, W262F).
Chain of HOXA4 (Homo sapiens, UniProt Q00056 201-287, W262F) (Q00056 201-287 W262F): as the sequence (Q00056 201-287) above, with W62F counted along it
Experiment [14] has as its target HOXA2 (Homo sapiens, UniProt O43364 129-215).
The target in experiment [15] is VAX1 (Homo sapiens, UniProt Q5SQQ9 86-172, K157R).
Chain of VAX1 (Homo sapiens, UniProt Q5SQQ9 86-172, K157R) (Q5SQQ9 86-172 K157R): as the sequence (Q5SQQ9 86-172 T142I) above, with I57T, K72R counted along it
The target of a further experiment is HESX1 (Homo sapiens, UniProt Q9UBX0 95-180, F115L).
Chain of HESX1 (Q9UBX0 95-180 F115L): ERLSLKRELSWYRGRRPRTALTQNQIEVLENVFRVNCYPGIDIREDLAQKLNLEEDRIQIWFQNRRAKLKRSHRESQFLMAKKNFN

Residue numbers refer to the chain shown, from its start.

Chain of HOXB4 (Homo sapiens, UniProt P17483 148-234) (P17483 148-234): as the sequence (P17483 148-234 V174I) above, with I27V counted along it
Chain of HOXA4 (Homo sapiens, UniProt Q00056 201-287, W262R) (Q00056 201-287 W262R): as the sequence (Q00056 201-287) above, with W62R counted along it
Chain of HOXA2 (Homo sapiens, UniProt O43364 129-215, Y150S) (O43364 129-215 Y150S): as the sequence (O43364 129-215 R185T) above, with Y22S, T57R counted along it
Chain of HOXA4 (Homo sapiens, UniProt Q00056 201-287, R217L) (Q00056 201-287 R217L): as the sequence (Q00056 201-287) above, with R17L counted along it
Chain of HOXA2 (Homo sapiens, UniProt O43364 129-215) (O43364 129-215): as the sequence (O43364 129-215 R185T) above, with T57R counted along it
Chain of HOXA2 (Homo sapiens, UniProt O43364 129-215, R185K) (O43364 129-215 R185K): as the sequence (O43364 129-215 R185T) above, with T57K counted along it
Chain of VAX1 (Homo sapiens, UniProt Q5SQQ9 86-172) (Q5SQQ9 86-172): as the sequence (Q5SQQ9 86-172 T142I) above, with I57T counted along it

In the case of CTTAATGA, the binding signal is 13.3 upbm affinity estimate (log intensity, higher = more binding, comparable within an allelic series) with HOXB4 [1]; 11.8 upbm affinity estimate (log intensity, higher = more binding, comparable within an allelic series) with VENTX [2]; 10.7 upbm affinity estimate (log intensity, higher = more binding, comparable within an allelic series) in the experiment with HOXA4 [3]; 11.7 upbm affinity estimate (log intensity, higher = more binding, comparable within an allelic series) in the experiment with VENTX [4]; 12.8 upbm affinity estimate (log intensity, higher = more binding, comparable within an allelic series) in the experiment with HOXA2 [5]; 12.5 upbm affinity estimate (log intensity, higher = more binding, comparable within an allelic series) with HOXA4 [6]. In addition, the binding signal with HOXB4 [7] is 13.9 upbm affinity estimate (log intensity, higher = more binding, comparable within an allelic series); with HOXA2 [8], 13.4 upbm affinity estimate (log intensity, higher = more binding, comparable within an allelic series); in the experiment with HOXA4 [9] it was 14 upbm affinity estimate (log intensity, higher = more binding, comparable within an allelic series); in the experiment with VAX1 [10], 13.3 upbm affinity estimate (log intensity, higher = more binding, comparable within an allelic series); with VAX1 [11], 13.1 upbm affinity estimate (log intensity, higher = more binding, comparable within an allelic series); with HOXA2 [12], 10.8 upbm affinity estimate (log intensity, higher = more binding, comparable within an allelic series). The binding signal with HOXA4 [13] is 12.1 upbm affinity estimate (log intensity, higher = more binding, comparable within an allelic series); with HOXA2 [14] it was 12.7 upbm affinity estimate (log intensity, higher = more binding, comparable within an allelic series); with VAX1 [15], 13.1 upbm affinity estimate (log intensity, higher = more binding, comparable within an allelic series).
Turning to GGCCCCCC, the binding signal with HOXB4 [1] was 7.99 upbm affinity estimate (log intensity, higher = more binding, comparable within an allelic series); with HOXB4 [7] it was 7.93 upbm affinity estimate (log intensity, higher = more binding, comparable within an allelic series).
CGCCGCCG: the binding signal with HOXB4 [1] is 8.06 upbm affinity estimate (log intensity, higher = more binding, comparable within an allelic series); with VENTX [2], 8.02 upbm affinity estimate (log intensity, higher = more binding, comparable within an allelic series); with VENTX [4], 8.17 upbm affinity estimate (log intensity, higher = more binding, comparable within an allelic series); with HOXB4 [7], 7.89 upbm affinity estimate (log intensity, higher = more binding, comparable within an allelic series); with VAX1 [10], 7.38 upbm affinity estimate (log intensity, higher = more binding, comparable within an allelic series); with VAX1 [11] it was 7.39 upbm affinity estimate (log intensity, higher = more binding, comparable within an allelic series). Moreover, in the experiment with VAX1 [15], the binding signal is 7.32 upbm affinity estimate (log intensity, higher = more binding, comparable within an allelic series).
With CGCAGACC, the binding signal with HOXB4 [1] was 7.32 upbm affinity estimate (log intensity, higher = more binding, comparable within an allelic series); with VENTX [2] it was 8.16 upbm affinity estimate (log intensity, higher = more binding, comparable within an allelic series); with VENTX [4], 8.12 upbm affinity estimate (log intensity, higher = more binding, comparable within an allelic series); with HOXB4 [7], 7.36 upbm affinity estimate (log intensity, higher = more binding, comparable within an allelic series).
With GCCGCCGC, the binding signal is 7.18 upbm affinity estimate (log intensity, higher = more binding, comparable within an allelic series) with HOXB4 [1]; 7.93 upbm affinity estimate (log intensity, higher = more binding, comparable within an allelic series) with VENTX [2]; 9.6 upbm affinity estimate (log intensity, higher = more binding, comparable within an allelic series) in the experiment with HOXA4 [3]; 7.83 upbm affinity estimate (log intensity, higher = more binding, comparable within an allelic series) with VENTX [4]; 6.96 upbm affinity estimate (log intensity, higher = more binding, comparable within an allelic series) in the experiment with HOXA2 [5]; 9.61 upbm affinity estimate (log intensity, higher = more binding, comparable within an allelic series) with HOXA4 [6]. In addition, the binding signal with HOXB4 [7] was 7.39 upbm affinity estimate (log intensity, higher = more binding, comparable within an allelic series); with HOXA2 [8], 9.77 upbm affinity estimate (log intensity, higher = more binding, comparable within an allelic series); in the experiment with HOXA4 [9] it was 9.67 upbm affinity estimate (log intensity, higher = more binding, comparable within an allelic series); with HOXA2 [12] it was 10.3 upbm affinity estimate (log intensity, higher = more binding, comparable within an allelic series); with HOXA4 [13] it was 9.69 upbm affinity estimate (log intensity, higher = more binding, comparable within an allelic series); with HOXA2 [14], 6.9 upbm affinity estimate (log intensity, higher = more binding, comparable within an allelic series).
For the sequence CCTGACCC, the binding signal was 7.93 upbm affinity estimate (log intensity, higher = more binding, comparable within an allelic series) in the experiment with HOXB4 [1] and 7.87 upbm affinity estimate (log intensity, higher = more binding, comparable within an allelic series) in the experiment with HOXB4 [7].
Regarding ATTAATCG, the binding signal with HOXB4 [1] is 13 upbm affinity estimate (log intensity, higher = more binding, comparable within an allelic series); in the experiment with VENTX [2], 11.6 upbm affinity estimate (log intensity, higher = more binding, comparable within an allelic series); in the experiment with HOXA4 [3], 10.5 upbm affinity estimate (log intensity, higher = more binding, comparable within an allelic series); with VENTX [4], 11.4 upbm affinity estimate (log intensity, higher = more binding, comparable within an allelic series); with HOXA4 [6], 11.9 upbm affinity estimate (log intensity, higher = more binding, comparable within an allelic series); in the experiment with HOXB4 [7], 13.7 upbm affinity estimate (log intensity, higher = more binding, comparable within an allelic series). In addition, the binding signal was 13.6 upbm affinity estimate (log intensity, higher = more binding, comparable within an allelic series) with HOXA4 [9] and 11.2 upbm affinity estimate (log intensity, higher = more binding, comparable within an allelic series) with HOXA4 [13].
As for CTAATGAG, the binding signal is 13 upbm affinity estimate (log intensity, higher = more binding, comparable within an allelic series) in the experiment with HOXB4 [1]; 11.9 upbm affinity estimate (log intensity, higher = more binding, comparable within an allelic series) with VENTX [2]; 10.5 upbm affinity estimate (log intensity, higher = more binding, comparable within an allelic series) with HOXA4 [3]; 12 upbm affinity estimate (log intensity, higher = more binding, comparable within an allelic series) in the experiment with VENTX [4]; 13.3 upbm affinity estimate (log intensity, higher = more binding, comparable within an allelic series) in the experiment with HOXA2 [5]; 11.8 upbm affinity estimate (log intensity, higher = more binding, comparable within an allelic series) with HOXA4 [6]. Also, the binding signal with HOXB4 [7] was 13.6 upbm affinity estimate (log intensity, higher = more binding, comparable within an allelic series); in the experiment with HOXA2 [8], 13.6 upbm affinity estimate (log intensity, higher = more binding, comparable within an allelic series); with HOXA4 [9], 13.8 upbm affinity estimate (log intensity, higher = more binding, comparable within an allelic series); with VAX1 [10], 13.6 upbm affinity estimate (log intensity, higher = more binding, comparable within an allelic series); with VAX1 [11] it was 13.3 upbm affinity estimate (log intensity, higher = more binding, comparable within an allelic series); with HOXA2 [12], 10.6 upbm affinity estimate (log intensity, higher = more binding, comparable within an allelic series). Further, the binding signal was 11.6 upbm affinity estimate (log intensity, higher = more binding, comparable within an allelic series) with HOXA4 [13]; 12.8 upbm affinity estimate (log intensity, higher = more binding, comparable within an allelic series) with HOXA2 [14]; 13.4 upbm affinity estimate (log intensity, higher = more binding, comparable within an allelic series) with VAX1 [15].
Turning to TATTAATA, the binding signal with HOXB4 [1] was 12.7 upbm affinity estimate (log intensity, higher = more binding, comparable within an allelic series); with HOXB4 [7] it was 13.3 upbm affinity estimate (log intensity, higher = more binding, comparable within an allelic series); with HESX1, 8.46 upbm affinity estimate (log intensity, higher = more binding, comparable within an allelic series).
CCCATTAA: the binding signal with HOXB4 [1] was 13 upbm affinity estimate (log intensity, higher = more binding, comparable within an allelic series); in the experiment with VENTX [2], 12.1 upbm affinity estimate (log intensity, higher = more binding, comparable within an allelic series); with HOXA4 [3] it was 10.4 upbm affinity estimate (log intensity, higher = more binding, comparable within an allelic series); with VENTX [4], 12 upbm affinity estimate (log intensity, higher = more binding, comparable within an allelic series); in the experiment with HOXA2 [5], 12.5 upbm affinity estimate (log intensity, higher = more binding, comparable within an allelic series); in the experiment with HOXA4 [6], 11.9 upbm affinity estimate (log intensity, higher = more binding, comparable within an allelic series). For the same sequence, the binding signal was 13.5 upbm affinity estimate (log intensity, higher = more binding, comparable within an allelic series) with HOXB4 [7]; 13.1 upbm affinity estimate (log intensity, higher = more binding, comparable within an allelic series) with HOXA2 [8]; 13.7 upbm affinity estimate (log intensity, higher = more binding, comparable within an allelic series) with HOXA4 [9]; 12.9 upbm affinity estimate (log intensity, higher = more binding, comparable within an allelic series) with VAX1 [10]; 12.5 upbm affinity estimate (log intensity, higher = more binding, comparable within an allelic series) in the experiment with VAX1 [11]; 10.7 upbm affinity estimate (log intensity, higher = more binding, comparable within an allelic series) with HOXA2 [12]. The binding signal with HOXA4 [13] was 11.1 upbm affinity estimate (log intensity, higher = more binding, comparable within an allelic series); in the experiment with HOXA2 [14], 12.1 upbm affinity estimate (log intensity, higher = more binding, comparable within an allelic series); with VAX1 [15] it was 12.6 upbm affinity estimate (log intensity, higher = more binding, comparable within an allelic series).
Regarding ACTCATTA, the binding signal with HOXB4 [1] was 13 upbm affinity estimate (log intensity, higher = more binding, comparable within an allelic series); in the experiment with VENTX [2], 11.6 upbm affinity estimate (log intensity, higher = more binding, comparable within an allelic series); in the experiment with HOXA4 [3] it was 10.7 upbm affinity estimate (log intensity, higher = more binding, comparable within an allelic series); with VENTX [4], 11.7 upbm affinity estimate (log intensity, higher = more binding, comparable within an allelic series); with HOXA2 [5] it was 13 upbm affinity estimate (log intensity, higher = more binding, comparable within an allelic series); in the experiment with HOXA4 [6], 12.1 upbm affinity estimate (log intensity, higher = more binding, comparable within an allelic series). Moreover, the binding signal with HOXB4 [7] was 13.6 upbm affinity estimate (log intensity, higher = more binding, comparable within an allelic series); in the experiment with HOXA2 [8], 13.5 upbm affinity estimate (log intensity, higher = more binding, comparable within an allelic series); with HOXA4 [9] it was 13.8 upbm affinity estimate (log intensity, higher = more binding, comparable within an allelic series); with VAX1 [10], 13.2 upbm affinity estimate (log intensity, higher = more binding, comparable within an allelic series); in the experiment with VAX1 [11] it was 13.1 upbm affinity estimate (log intensity, higher = more binding, comparable within an allelic series); in the experiment with HOXA2 [12] it was 10.9 upbm affinity estimate (log intensity, higher = more binding, comparable within an allelic series). Besides, the binding signal is 11.7 upbm affinity estimate (log intensity, higher = more binding, comparable within an allelic series) with HOXA4 [13]; 12.6 upbm affinity estimate (log intensity, higher = more binding, comparable within an allelic series) in the experiment with HOXA2 [14]; 13.1 upbm affinity estimate (log intensity, higher = more binding, comparable within an allelic series) with VAX1 [15].

These data come from article PMC11006913.
